Experimental data from the supplement of paper PMC10849652.
The full data set covers some 7,900 targets. This sample favours those with a hit. About 0.6% of all pairs of compound and target were hits. Values without a mark were called inactive.

compound: CN(CCOC1=CC=C(C=C1)C[C@H]2C(=O)NC(=O)S2)C3=CC=CC=N3 (racemic) [rosiglitazone]; test: log2 fold change, soluble protein after heating vs DMSO (PISA); higher = thermal stabilisation; K562 cells, 10 uM, 30 min; active = over 0.2 and 3.5 SD of the protein, either way, in both replicates (recomputed)
Summary of the method: (§1)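 Soluble protein was defined as the supernatant after 21,000xg for 90 min. It came from K562 cells at 2×10^6 cells/mL given 10 μM compound for 30 min, heated in aliquots for 3 min across 48°C-58°C, pooled, and extracted in PBS with 0.5% NP-40 at 4°C, and was quantified by TMTpro 16plex LC-MS/MS with equalised channel sums. Thermal stability against control samples, from duplicates, is reported as log2 fold change.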

Sequence of UniProt Q9H0E9 (Q9H0E9 whole entry, looked up): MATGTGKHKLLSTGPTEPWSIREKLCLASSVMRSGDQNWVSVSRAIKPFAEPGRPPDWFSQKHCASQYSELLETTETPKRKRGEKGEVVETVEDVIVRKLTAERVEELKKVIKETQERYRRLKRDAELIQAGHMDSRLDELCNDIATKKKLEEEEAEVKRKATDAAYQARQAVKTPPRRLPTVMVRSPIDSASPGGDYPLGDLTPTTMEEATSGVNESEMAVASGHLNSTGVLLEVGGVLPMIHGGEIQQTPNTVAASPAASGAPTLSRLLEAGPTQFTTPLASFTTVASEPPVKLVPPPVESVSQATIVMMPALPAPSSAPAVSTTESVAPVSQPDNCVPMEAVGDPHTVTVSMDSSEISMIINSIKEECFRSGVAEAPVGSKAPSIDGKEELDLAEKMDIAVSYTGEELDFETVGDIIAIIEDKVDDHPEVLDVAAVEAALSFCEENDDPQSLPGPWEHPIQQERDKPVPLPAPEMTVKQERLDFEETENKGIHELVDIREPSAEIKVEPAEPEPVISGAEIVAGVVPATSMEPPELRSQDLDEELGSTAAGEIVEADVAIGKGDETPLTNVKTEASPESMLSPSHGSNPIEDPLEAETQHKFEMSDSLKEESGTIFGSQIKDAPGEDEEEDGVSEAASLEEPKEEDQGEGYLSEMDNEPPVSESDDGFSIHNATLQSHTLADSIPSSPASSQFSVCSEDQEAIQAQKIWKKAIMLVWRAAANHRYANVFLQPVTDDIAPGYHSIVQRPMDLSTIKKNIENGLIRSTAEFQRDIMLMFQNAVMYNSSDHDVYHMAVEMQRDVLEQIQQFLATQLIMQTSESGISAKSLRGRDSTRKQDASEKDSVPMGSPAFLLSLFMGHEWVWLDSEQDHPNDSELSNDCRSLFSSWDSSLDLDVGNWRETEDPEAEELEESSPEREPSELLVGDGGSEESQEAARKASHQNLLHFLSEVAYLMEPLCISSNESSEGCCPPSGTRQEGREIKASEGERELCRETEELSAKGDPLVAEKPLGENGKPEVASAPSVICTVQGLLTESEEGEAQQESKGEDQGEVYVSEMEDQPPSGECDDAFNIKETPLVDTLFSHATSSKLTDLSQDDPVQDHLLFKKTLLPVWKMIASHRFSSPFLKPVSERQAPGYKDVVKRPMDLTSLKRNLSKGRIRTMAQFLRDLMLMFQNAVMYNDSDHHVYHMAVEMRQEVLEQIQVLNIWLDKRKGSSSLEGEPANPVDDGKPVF
Sequence of UniProt Q01484 (Q01484 whole entry, looked up): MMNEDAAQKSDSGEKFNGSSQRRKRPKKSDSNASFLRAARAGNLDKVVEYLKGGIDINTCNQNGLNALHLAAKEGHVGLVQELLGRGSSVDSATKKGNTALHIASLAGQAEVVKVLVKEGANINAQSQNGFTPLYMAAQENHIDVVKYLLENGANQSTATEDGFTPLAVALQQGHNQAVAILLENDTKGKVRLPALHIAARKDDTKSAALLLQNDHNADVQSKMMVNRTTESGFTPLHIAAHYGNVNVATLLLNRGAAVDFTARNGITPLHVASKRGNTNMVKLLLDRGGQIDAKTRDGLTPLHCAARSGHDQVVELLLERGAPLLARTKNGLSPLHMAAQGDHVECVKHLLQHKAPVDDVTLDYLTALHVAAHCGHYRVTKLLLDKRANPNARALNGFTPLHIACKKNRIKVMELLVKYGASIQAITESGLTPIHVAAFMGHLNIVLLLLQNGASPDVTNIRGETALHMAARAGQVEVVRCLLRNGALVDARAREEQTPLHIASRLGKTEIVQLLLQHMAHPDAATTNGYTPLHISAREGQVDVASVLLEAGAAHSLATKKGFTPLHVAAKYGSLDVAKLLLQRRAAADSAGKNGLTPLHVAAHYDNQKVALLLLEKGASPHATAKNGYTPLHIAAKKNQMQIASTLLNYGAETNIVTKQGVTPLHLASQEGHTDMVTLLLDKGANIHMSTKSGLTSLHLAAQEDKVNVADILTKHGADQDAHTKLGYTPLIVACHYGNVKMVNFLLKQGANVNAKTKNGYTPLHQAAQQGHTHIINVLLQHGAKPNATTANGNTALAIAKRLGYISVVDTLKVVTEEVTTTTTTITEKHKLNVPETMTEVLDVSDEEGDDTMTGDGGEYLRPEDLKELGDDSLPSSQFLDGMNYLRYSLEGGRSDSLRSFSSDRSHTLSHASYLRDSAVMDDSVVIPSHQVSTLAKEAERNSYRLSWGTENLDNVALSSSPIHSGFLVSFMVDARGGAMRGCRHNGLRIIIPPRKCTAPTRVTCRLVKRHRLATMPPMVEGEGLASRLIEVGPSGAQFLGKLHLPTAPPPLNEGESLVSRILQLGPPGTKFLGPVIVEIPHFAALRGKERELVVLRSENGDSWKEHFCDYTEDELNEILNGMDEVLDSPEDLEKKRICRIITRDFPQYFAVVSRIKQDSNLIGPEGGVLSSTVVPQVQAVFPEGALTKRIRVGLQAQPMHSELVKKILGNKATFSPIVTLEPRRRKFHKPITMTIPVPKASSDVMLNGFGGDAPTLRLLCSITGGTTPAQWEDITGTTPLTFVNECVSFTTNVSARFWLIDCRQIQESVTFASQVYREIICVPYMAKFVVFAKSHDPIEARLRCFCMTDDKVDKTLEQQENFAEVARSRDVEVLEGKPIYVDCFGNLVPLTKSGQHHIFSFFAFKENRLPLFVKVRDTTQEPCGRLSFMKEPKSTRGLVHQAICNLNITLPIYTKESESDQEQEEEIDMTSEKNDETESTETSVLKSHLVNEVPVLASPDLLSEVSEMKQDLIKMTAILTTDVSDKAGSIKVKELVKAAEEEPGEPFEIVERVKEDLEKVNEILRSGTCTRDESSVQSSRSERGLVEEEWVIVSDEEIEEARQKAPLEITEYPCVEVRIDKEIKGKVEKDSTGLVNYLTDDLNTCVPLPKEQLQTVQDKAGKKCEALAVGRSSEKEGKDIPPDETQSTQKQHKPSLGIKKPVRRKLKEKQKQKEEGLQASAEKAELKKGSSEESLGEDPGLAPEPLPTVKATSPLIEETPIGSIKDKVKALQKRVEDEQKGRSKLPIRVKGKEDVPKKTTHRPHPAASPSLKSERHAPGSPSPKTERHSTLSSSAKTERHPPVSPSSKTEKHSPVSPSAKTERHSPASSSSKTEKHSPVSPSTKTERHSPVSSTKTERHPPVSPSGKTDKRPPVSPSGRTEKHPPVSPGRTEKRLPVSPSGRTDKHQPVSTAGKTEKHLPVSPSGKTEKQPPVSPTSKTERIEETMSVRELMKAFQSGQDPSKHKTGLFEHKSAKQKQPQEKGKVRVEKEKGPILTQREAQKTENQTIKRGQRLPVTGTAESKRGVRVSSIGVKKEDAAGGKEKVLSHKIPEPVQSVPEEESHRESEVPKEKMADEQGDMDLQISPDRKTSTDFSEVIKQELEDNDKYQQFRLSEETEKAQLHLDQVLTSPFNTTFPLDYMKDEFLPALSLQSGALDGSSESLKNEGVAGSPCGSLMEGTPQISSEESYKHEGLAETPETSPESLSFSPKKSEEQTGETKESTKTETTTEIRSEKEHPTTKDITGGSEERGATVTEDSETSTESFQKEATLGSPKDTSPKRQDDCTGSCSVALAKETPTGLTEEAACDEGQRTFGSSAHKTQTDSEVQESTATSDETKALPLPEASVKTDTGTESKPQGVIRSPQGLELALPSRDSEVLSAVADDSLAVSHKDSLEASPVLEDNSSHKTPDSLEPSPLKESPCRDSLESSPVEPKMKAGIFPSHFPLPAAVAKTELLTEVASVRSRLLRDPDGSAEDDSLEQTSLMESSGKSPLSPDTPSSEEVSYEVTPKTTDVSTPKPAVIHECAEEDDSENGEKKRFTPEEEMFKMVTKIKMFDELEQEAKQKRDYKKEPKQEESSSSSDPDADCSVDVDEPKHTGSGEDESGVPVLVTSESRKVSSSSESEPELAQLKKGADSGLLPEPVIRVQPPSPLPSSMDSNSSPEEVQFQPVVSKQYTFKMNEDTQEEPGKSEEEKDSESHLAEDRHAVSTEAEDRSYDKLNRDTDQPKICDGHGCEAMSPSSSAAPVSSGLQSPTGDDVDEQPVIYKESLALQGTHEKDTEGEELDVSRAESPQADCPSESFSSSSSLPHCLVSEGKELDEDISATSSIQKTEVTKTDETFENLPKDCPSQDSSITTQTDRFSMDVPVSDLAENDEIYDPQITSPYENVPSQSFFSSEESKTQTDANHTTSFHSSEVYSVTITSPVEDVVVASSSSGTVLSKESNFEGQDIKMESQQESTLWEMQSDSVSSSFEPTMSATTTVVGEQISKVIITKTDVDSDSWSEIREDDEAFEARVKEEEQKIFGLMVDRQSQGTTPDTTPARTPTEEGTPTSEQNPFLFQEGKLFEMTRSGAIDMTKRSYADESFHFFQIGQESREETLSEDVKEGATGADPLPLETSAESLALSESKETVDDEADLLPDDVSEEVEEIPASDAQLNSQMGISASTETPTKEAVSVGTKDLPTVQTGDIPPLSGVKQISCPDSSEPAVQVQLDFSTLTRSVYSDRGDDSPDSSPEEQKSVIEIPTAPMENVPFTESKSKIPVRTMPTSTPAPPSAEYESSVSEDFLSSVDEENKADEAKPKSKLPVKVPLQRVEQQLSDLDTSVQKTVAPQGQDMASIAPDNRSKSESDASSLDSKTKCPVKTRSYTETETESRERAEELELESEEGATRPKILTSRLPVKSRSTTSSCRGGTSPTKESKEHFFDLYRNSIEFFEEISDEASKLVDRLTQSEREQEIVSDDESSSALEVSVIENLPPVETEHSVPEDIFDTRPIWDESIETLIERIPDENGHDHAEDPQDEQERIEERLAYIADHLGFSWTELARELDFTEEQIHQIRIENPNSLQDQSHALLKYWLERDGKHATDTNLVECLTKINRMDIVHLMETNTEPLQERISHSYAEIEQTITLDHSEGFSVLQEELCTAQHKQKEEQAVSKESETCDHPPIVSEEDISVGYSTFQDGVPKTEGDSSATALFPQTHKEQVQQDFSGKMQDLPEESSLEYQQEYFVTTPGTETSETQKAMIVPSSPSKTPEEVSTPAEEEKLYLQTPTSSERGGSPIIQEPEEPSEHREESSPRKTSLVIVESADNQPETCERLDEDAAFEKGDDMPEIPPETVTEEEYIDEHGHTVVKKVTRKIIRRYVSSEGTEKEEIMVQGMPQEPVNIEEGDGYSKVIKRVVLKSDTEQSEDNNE

ABHD17A isoform 2 (UniProt Q96GS6) and AASDH (UniProt Q4L235) are within 0.2 log units of each other in log2 fold change: 0.009 for the first, -0.044 for the second.

ARFGAP2 (UniProt Q8N6H7) and ACTBL2 (UniProt Q562R1) are within 0.2 log units of each other in log2 fold change: 0.038 for the first, 0.07 for the second.

AMD1 (UniProt P17707) and BRD4 (UniProt O60885) are within 0.2 log units of each other in log2 fold change: 0.089 for the first, -0.01 for the second.

ADPRH (UniProt P54922) and BDH2 (UniProt Q9BUT1) are within 0.2 log units of each other in log2 fold change: 0.141 for the first, 0.001 for the second.

ANXA5 (UniProt P08758) and BTBD6 (UniProt Q96KE9) are within 0.2 log units of each other in log2 fold change: 0.007 for the first, 0 for the second.

BYSL (UniProt Q13895) and ALDH2 isoform 2 (UniProt P05091) are within 0.2 log units of each other in log2 fold change: 0.045 for the first, 0.19 for the second.

ARRDC1 (UniProt Q8N5I2) and BRIP1 (UniProt Q9BX63) are within 0.2 log units of each other in log2 fold change: -0.072 for the first, 0.044 for the second.

ADAM15 (UniProt Q13444) and ABCA3 (UniProt Q99758) are within 0.2 log units of each other in log2 fold change: -0.099 for the first, -0.172 for the second.

AFG1L (UniProt Q8WV93) and BRD8 isoform 2 (UniProt Q9H0E9) are within 0.2 log units of each other in log2 fold change: 0.021 for the first, -0.018 for the second.

ASS1 (UniProt P00966) and APOBEC3G (UniProt Q9HC16) are within 0.2 log units of each other in log2 fold change: 0.071 for the first, -0.115 for the second.

ATF7 isoform 6 (UniProt P17544) and AIFM2 (UniProt Q9BRQ8) are within 0.2 log units of each other in log2 fold change: -0.011 for the first, 0.001 for the second.

ASB6 (UniProt Q9NWX5) and ABITRAM (UniProt Q9NX38) are within 0.2 log units of each other in log2 fold change: 0.067 for the first, 0.139 for the second.

AIF1 (UniProt P55008) and ALKBH4 (UniProt Q9NXW9) are within 0.2 log units of each other in log2 fold change: -0.045 for the first, 0.037 for the second.

Going from BRD3 (UniProt Q15059) to ARHGAP4 isoform 2 (UniProt P98171), the log2 fold change rises from 0.019 to 0.293.

ALDH9A1 (UniProt P49189) and ALDH6A1 (UniProt Q02252) are within 0.2 log units of each other in log2 fold change: -0.062 for the first, 0.093 for the second.

Compared with APOH (UniProt P02749), AGAP3 isoform 4 (UniProt Q96P47) is higher in log2 fold change: -0.048 for the first, 0.162 for the second.

ANK2 (UniProt Q01484) and AAMP (UniProt Q13685) are within 0.2 log units of each other in log2 fold change: 0.03 for the first, 0.001 for the second.

compound: CN1C2=C(C3=C1C(=O)N(N=C3)CC4=CC(=CC=C4)N)SC(=C2)S(=O)C; test: as above
Summary of the method: as §1

ABHD17A isoform 2 (UniProt Q96GS6) and AASDH (UniProt Q4L235) are within 0.2 log units of each other in log2 fold change: -0.015 for the first, -0.019 for the second.

ARFGAP2 (UniProt Q8N6H7) and ACTBL2 (UniProt Q562R1) are within 0.2 log units of each other in log2 fold change: -0.015 for the first, 0.011 for the second.

BRD4 (UniProt O60885) and BDH2 (UniProt Q9BUT1) are within 0.2 log units of each other in log2 fold change: -0.09 for the first, -0.028 for the second.

ANXA5 (UniProt P08758) and BTBD6 (UniProt Q96KE9) are within 0.2 log units of each other in log2 fold change: -0.04 for the first, -0.112 for the second.

BYSL (UniProt Q13895) and ARRDC1 (UniProt Q8N5I2) are within 0.2 log units of each other in log2 fold change: 0.09 for the first, -0.038 for the second.

BRIP1 (UniProt Q9BX63) and ADAM15 (UniProt Q13444) are within 0.2 log units of each other in log2 fold change: 0.041 for the first, -0.028 for the second.

ABCA3 (UniProt Q99758) and AFG1L (UniProt Q8WV93) are within 0.2 log units of each other in log2 fold change: -0.013 for the first, -0.122 for the second.

BRD8 isoform 2 (UniProt Q9H0E9) and ASS1 (UniProt P00966) are within 0.2 log units of each other in log2 fold change: 0.087 for the first, 0.025 for the second.

APOBEC3G (UniProt Q9HC16) and ATF7 isoform 6 (UniProt P17544) are within 0.2 log units of each other in log2 fold change: 0.025 for the first, -0.06 for the second.

First: AIFM2 (UniProt Q9BRQ8)
Second: APAF1 (UniProt O14727)
The log2 fold change of the first is lower: -0.069 for the first, 0.148 for the second.

ABITRAM (UniProt Q9NX38) and ALKBH4 (UniProt Q9NXW9) are within 0.2 log units of each other in log2 fold change: -0.034 for the first, -0.077 for the second.

BRD3 (UniProt Q15059) and ADD3 isoform 2 (UniProt Q9UEY8) are within 0.2 log units of each other in log2 fold change: -0.143 for the first, -0.093 for the second.

ALDH9A1 (UniProt P49189) and ALDH6A1 (UniProt Q02252) are within 0.2 log units of each other in log2 fold change: -0.015 for the first, -0.068 for the second.

Going from APOH (UniProt P02749) to ANK2 (UniProt Q01484), the log2 fold change falls from 0.48 to -0.128.

Target AAMP (UniProt Q13685) has a log2 fold change of -0.004.

In the case of ARHGAP4 isoform 2 (UniProt P98171), the log2 fold change is reported as 0.757 (active).

compound: CN1CCC(CNc2ccc3ncc(-c4cccc(OC(F)(F)F)c4)n3n2)CC1; test: as above
Summary of the method: as §1

With ABHD17A isoform 2 (UniProt Q96GS6) the log2 fold change was -0.377 (active).

AASDH (UniProt Q4L235) and ARFGAP2 (UniProt Q8N6H7) are within 0.2 log units of each other in log2 fold change: 0.004 for the first, -0.068 for the second.

ACTBL2 (UniProt Q562R1) and AMD1 (UniProt P17707) are within 0.2 log units of each other in log2 fold change: 0.065 for the first, -0.091 for the second.

Compared with BRD4 (UniProt O60885), ADPRH (UniProt P54922) is lower in log2 fold change: -0.062 for the first, -0.313 for the second.

BDH2 (UniProt Q9BUT1) and ANXA5 (UniProt P08758) are within 0.2 log units of each other in log2 fold change: -0.033 for the first, -0.042 for the second.

BTBD6 (UniProt Q96KE9) and BYSL (UniProt Q13895) are within 0.2 log units of each other in log2 fold change: -0.021 for the first, 0.053 for the second.

ALDH2 isoform 2 (UniProt P05091) and ARRDC1 (UniProt Q8N5I2) are within 0.2 log units of each other in log2 fold change: -0.072 for the first, 0.027 for the second.

BRIP1 (UniProt Q9BX63) and ADAM15 (UniProt Q13444) are within 0.2 log units of each other in log2 fold change: -0.084 for the first, -0.016 for the second.

ABCA3 (UniProt Q99758) and BRD8 isoform 2 (UniProt Q9H0E9) are within 0.2 log units of each other in log2 fold change: -0.263 for the first, -0.327 for the second.

ASS1 (UniProt P00966) and AIFM2 (UniProt Q9BRQ8) are within 0.2 log units of each other in log2 fold change: -0.005 for the first, 0.068 for the second.

ASB6 (UniProt Q9NWX5) and APAF1 (UniProt O14727) are within 0.2 log units of each other in log2 fold change: -0.083 for the first, -0.088 for the second.

ABITRAM (UniProt Q9NX38) and ALKBH4 (UniProt Q9NXW9) are within 0.2 log units of each other in log2 fold change: -0.093 for the first, -0.082 for the second.

First: BRD3 (UniProt Q15059)
Second: ADD3 isoform 2 (UniProt Q9UEY8)
The log2 fold change of the first is higher: 0.106 for the first, -0.128 for the second.

ALDH9A1 (UniProt P49189) and ALDH6A1 (UniProt Q02252) are within 0.2 log units of each other in log2 fold change: 0.016 for the first, -0.004 for the second.

Compared with APOH (UniProt P02749), ANK2 (UniProt Q01484) is lower in log2 fold change: 0.077 for the first, -0.223 for the second.

For AAMP (UniProt Q13685), the log2 fold change was 0.054.
